Source: PubChem BioAssay (Tox21)
Unmarked numbers belong to inactive results. Results filed as inconclusive are left out. Activity calls are given as the source filed them. Unless noted, calls come from the whole dose curve; as a rule, active = well fitted curve in the direction sought with a large enough effect in the repeat runs; inconclusive = weak or mixed curves; inactive = no such curve, though single readings can be large; an effect the other way counts as inactive or inconclusive.

test system: not listed separately; assay: qHTS assay to identify small molecule agonists of the androgen receptor (AR) signaling pathway in the presence of an antagonist - cell viability counter screen (AID 1259379); conditions: MDA-kb2 viability, CellTiter-Fluor, 16 h; series mostly up to 92.4 µM; activity change, negative = cytotoxicity: at the top concentration; note: nearly all actives have a fitted effect of over 25% in size; note: potency is the fitted concentration of half-maximal effect;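 for activity change, negative = cytotoxicity: MDA-kb2 human breast cancer cells carrying an MMTV luciferase reporter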
Summary of the method: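 Cells: MDA-kb2 (MMTV-luc, AR and GR elements), 3,000/well, 5 hr settle. Added: nilutamide 3.0uM final, then compounds (15 conc.). Incubation: 16 hr, 37C, no CO2. Read-out: CellTiter-Fluor, 1 hr, fluorescence.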
% is set by controls: 0 for no effect and ±100 for the full control effect.

SMILES	activity change, negative = cytotoxicity	Potency
[Cl][Pt-2]([Cl])([Cl])[Cl]	1.72%	–
CCCC[P+](C)(CCCC)CCCC	0.0729%	–
O=[N+]([O-])c1cccc(C(F)(F)F)c1	0.652%	–
S=C([S-])NCCNC(=S)[S-].S=C([S-])NCCNC(=S)[S-].[Mn+2].[Zn+2]	-0.352% [at 42.5 µM]	–
CC(=O)Oc1cc2c(s1)CCN(C(C(=O)C1CC1)c1ccccc1F)C2 (configuration not stated)	2.8% [at 42.5 µM]	–
COc1ccc(-c2coc3cc(O)ccc3c2=O)cc1	1.58%	–
CN1CCN2c3ccccc3Cc3ccccc3C2C1 (configuration not stated)	-2.1% [at 42.5 µM]	–
CC[N+](CC)(CC)CCOc1ccc(/C=C/c2ccccc2)cc1	–	9.44 µM (active)
CCC(C)(CCC(C)C)C(=O)[O][Sn]([CH3])([CH3])[O]C(=O)C(C)(CC)CCC(C)C (configuration not stated)	-8.19%	–
S=c1nccc[nH]1	0.504%	–
O=C(/C=C/c1ccc(O)c(O)c1)O[C@@H](C(=O)O)[C@@H](OC(=O)/C=C/c1ccc(O)c(O)c1)C(=O)O	-12.1%	–

test system: not listed separately; assay: qHTS assay to identify small molecule agonists of the estrogen receptor beta (ER-beta) signaling pathway - cell viability counter screen (AID 1259380); conditions: ER-beta-bla HEK293T viability, CellTiter-Glo luminescence, 16 h; series mostly up to 92.4 µM; activity change, negative = cytotoxicity: at the top concentration; note: nearly all actives have a fitted effect of over 30% in size; note: potency is the fitted concentration of half-maximal effect
Summary of the method: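 HEK293T ER-beta-UAS-bla; 2% CS-FBS; 6 hr pre-plate, 16 hr cpd at 37C/5% CO2; LiveBLAzer read first, then CellTiter-Glo 30 min RT, luminescence.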

SMILES	activity change, negative = cytotoxicity	Potency
Nc1cc(Cl)c(O)c(Cl)c1	-12.5%	–
O=c1c(O)c(-c2ccc(O)cc2O)oc2cc(O)cc(O)c12	2.34%	–
Clc1nnc(Cl)c2ccccc12	-3.06%	–
CCCCC/C=C\C/C=C\CCCCCCCC(=O)O	–	43.3 µM (active)
OCC(F)(F)F	0.907%	–
O=C(O)O	-10.9% [at 8.39 µM]	–
Clc1ccnc(Cl)n1	1.9%	–
C=CCn1c(=O)n(CC=C)c(=O)n(CC=C)c1=O	-0.158%	–
COC(=O)Nc1nc2ccc(C(=O)c3ccccc3)cc2[nH]1	-5.62% [at 42.5 µM]	–
CC(C)=CCC1=C(O)c2ccccc2C(=O)C1=O	–	1.53 µM (active)
O=S(=O)(O)c1ccc(N=Nc2c(O)ccc3ccccc23)cc1	–	43.3 µM (active)
CCCCN(CCCC)CC(O)c1cc(Cl)cc2c1-c1ccc(Cl)cc1/C2=C/c1ccc(Cl)cc1 (configuration not stated)	–	29.8 µM (active)
CC(C)NC[C@@H](O)COc1ccc(CC(N)=O)cc1	-1.48% [at 42.5 µM]	–
Cc1cc(C)c(/C=C2\C(=O)Nc3ccccc32)[nH]1	–	11.9 µM (active)
CCCC[P+](C)(CCCC)CCCC	2.15%	–
CC(=O)Oc1cc2c(s1)CCN(C(C(=O)C1CC1)c1ccccc1F)C2 (configuration not stated)	3.76% [at 42.5 µM]	–
COc1ccc(-c2coc3cc(O)ccc3c2=O)cc1	-9.77%	–
COC(=O)C1=C(C)NC(C)=C(C(=O)OCCN2CCN(C(c3ccccc3)c3ccccc3)CC2)C1c1cccc([N+](=O)[O-])c1 (configuration not stated)	4.33% [at 42.5 µM]	–
S=c1nccc[nH]1	-10.3%	–
O=C(/C=C/c1ccc(O)c(O)c1)O[C@@H](C(=O)O)[C@@H](OC(=O)/C=C/c1ccc(O)c(O)c1)C(=O)O	-0.0835%	–

molecular target: Androgen receptor (Homo sapiens) (UniProt P10275); assay: qHTS assay to identify small molecule agonists of the androgen receptor (AR) signaling pathway in the presence of an antagonist (AID 1259381; calls by dose curve; note: nearly all actives have a fitted effect of over 15% in size); conditions: MDA-kb2 MMTV-luciferase, AR agonist + nilutamide, 16 h; series mostly up to 92.4 µM; activation: at the top concentration
Summary of the method: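 MDA-kb2 cells, 3,000/well, rested 5hr at 37C/0% CO2 → nilutamide 3.0uM final or buffer → compounds, 15 conc. → 16hr at 37C → ONE-Glo, 30min RT → luminescence.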

Androgen receptor (Homo sapiens), sequence (P10275 whole entry, looked up): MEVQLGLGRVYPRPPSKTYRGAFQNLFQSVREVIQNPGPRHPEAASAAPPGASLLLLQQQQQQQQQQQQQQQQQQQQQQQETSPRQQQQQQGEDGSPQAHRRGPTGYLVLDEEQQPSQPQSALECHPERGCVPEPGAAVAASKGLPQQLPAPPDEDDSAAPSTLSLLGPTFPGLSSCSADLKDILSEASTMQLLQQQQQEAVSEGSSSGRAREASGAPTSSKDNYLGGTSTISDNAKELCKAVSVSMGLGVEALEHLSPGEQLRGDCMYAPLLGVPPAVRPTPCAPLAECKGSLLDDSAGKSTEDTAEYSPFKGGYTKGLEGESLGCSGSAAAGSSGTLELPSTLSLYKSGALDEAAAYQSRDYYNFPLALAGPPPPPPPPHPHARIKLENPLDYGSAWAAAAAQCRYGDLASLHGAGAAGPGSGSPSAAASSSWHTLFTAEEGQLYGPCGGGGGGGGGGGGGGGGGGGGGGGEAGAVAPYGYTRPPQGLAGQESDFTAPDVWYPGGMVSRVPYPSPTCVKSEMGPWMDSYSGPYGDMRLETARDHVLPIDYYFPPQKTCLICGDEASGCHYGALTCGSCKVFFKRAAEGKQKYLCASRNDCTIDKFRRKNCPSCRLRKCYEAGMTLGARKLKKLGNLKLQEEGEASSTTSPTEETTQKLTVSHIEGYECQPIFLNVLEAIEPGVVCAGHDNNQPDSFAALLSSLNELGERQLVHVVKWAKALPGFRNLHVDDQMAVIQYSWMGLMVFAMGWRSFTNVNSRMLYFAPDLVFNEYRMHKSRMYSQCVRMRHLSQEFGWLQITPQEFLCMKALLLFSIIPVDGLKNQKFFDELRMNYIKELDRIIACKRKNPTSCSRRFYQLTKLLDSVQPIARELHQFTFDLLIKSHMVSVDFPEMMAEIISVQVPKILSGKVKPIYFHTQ

SMILES	activation	outcome
Nc1cc(Cl)c(O)c(Cl)c1	1.58%	–
COC(=O)Nc1nc2ccc(C(=O)c3ccccc3)cc2[nH]1	6.3% [at 42.5 µM]	–
Oc1c(I)cc(Cl)c2cccnc12	–	inactive
CCCc1ccc(OCC(=O)N2CCN(C(=O)COc3ccc(CCC)cc3OC)CC2)c(OC)c1	-10.1% [at 42.5 µM]	–
Cc1cc(C)c(/C=C2\C(=O)Nc3ccccc32)[nH]1	6.7% [at 42.5 µM]	–
CN1CCN2c3ccccc3Cc3ccccc3C2C1 (configuration not stated)	-3.99% [at 42.5 µM]	–

test system: not listed separately; assay: qHTS assay to identify small molecule antagonists of the estrogen receptor beta (ER-beta) signaling pathway - cell viability counter screen (AID 1259382); conditions: ER-beta-UAS-bla HEK293T viability, CellTiter-Glo luminescence, 16 h; series mostly up to 92.4 µM; activity change, negative = cytotoxicity: at the top concentration;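 note: HEK293T cells carrying ER-beta-UAS-bla reporter stimulated with estradiol; nearly all actives have a fitted effect of over 55% in size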
Summary of the method: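 Cells: ER-beta-UAS-bla HEK293T, 2,000/well, 2% CS-FBS, 6 hr settle. Cpd + E2 (1nM final), 16 hr, 37C/5% CO2. Bla FRET substrate 2 hr RT, then CellTiter-Glo 30 min RT, luminescence.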

SMILES	activity change, negative = cytotoxicity
Nc1cc(Cl)c(O)c(Cl)c1	-10.2%
O=c1c(O)c(-c2ccc(O)cc2O)oc2cc(O)cc(O)c12	0.608%
CC(C)(C)c1ccc(C(O)CCCN2CCC(C(O)(c3ccccc3)c3ccccc3)CC2)cc1 (configuration not stated)	-17.1% [at 42.5 µM]
OCC(F)(F)F	1.01%
O=C(O)O	-30.1% [at 8.39 µM]
Clc1ccnc(Cl)n1	-4.46%
C=CCn1c(=O)n(CC=C)c(=O)n(CC=C)c1=O	-1.51%
COC(=O)Nc1nc2ccc(C(=O)c3ccccc3)cc2[nH]1	-0.815% [at 42.5 µM]
CCO[C@@H]1O[C@H](C(COCc2ccccc2)OCc2ccccc2)[C@H](OCc2ccccc2)[C@H]1O (some centres not stated)	-14.6% [at 42.5 µM]
c1ccc(C(O[C@@H]2CCCN(CCc3ccc4c(c3)OCO4)C2)c2ccccc2)cc1	-17.6%
c1ccc(SSc2ccccc2)cc1	-21.6%
CC(C)NC[C@@H](O)COc1ccc(CC(N)=O)cc1	7.34% [at 42.5 µM]
CCCc1ccc(OCC(=O)N2CCN(C(=O)COc3ccc(CCC)cc3OC)CC2)c(OC)c1	2.08% [at 42.5 µM]
Cc1cc(C)c(/C=C2\C(=O)Nc3ccccc32)[nH]1	-20.2% [at 42.5 µM]
Nc1ccc(Oc2ccc(Cl)cc2)cc1	-10%
[Cl][Pt-2]([Cl])([Cl])[Cl]	-8.9%
S=C([S-])NCCNC(=S)[S-].S=C([S-])NCCNC(=S)[S-].[Mn+2].[Zn+2]	12.2% [at 42.5 µM]
CC(=O)Oc1cc2c(s1)CCN(C(C(=O)C1CC1)c1ccccc1F)C2 (configuration not stated)	-0.39% [at 42.5 µM]
COc1cc2nc(N3CCN(C(=O)c4ccco4)CC3)nc(N)c2cc1OC	-13.3% [at 19 µM]
COc1ccc(-c2coc3cc(O)ccc3c2=O)cc1	-11.6%
COC(=O)C1=C(C)NC(C)=C(C(=O)OCCN2CCN(C(c3ccccc3)c3ccccc3)CC2)C1c1cccc([N+](=O)[O-])c1 (configuration not stated)	-8.48% [at 42.5 µM]
CC[N+](CC)(CC)CCOc1ccc(/C=C/c2ccccc2)cc1	-14.6% [at 42.5 µM]
CCC(C)(CCC(C)C)C(=O)[O][Sn]([CH3])([CH3])[O]C(=O)C(C)(CC)CCC(C)C (configuration not stated)	12.6%
S=c1nccc[nH]1	-3.05%
O=C(/C=C/c1ccc(O)c(O)c1)O[C@@H](C(=O)O)[C@@H](OC(=O)/C=C/c1ccc(O)c(O)c1)C(=O)O	7.26%
